# In PubChem BioAssay (Tox21):
# Values without a mark were called inactive. Records with an inconclusive call do not appear. Entries that show only a call come without a potency. Active and inactive are the calls of the source. Unless noted, calls follow the shape of the dose curve; as a rule, active = well fitted curve in the direction sought with a large enough effect in the repeat runs; inconclusive = weak or mixed curves; inactive = no such curve, though single readings can be large; an effect the other way counts as inactive or inconclusive.
# How the values were obtained:
# [1] = target: Thyrotropin receptor (Homo sapiens) (UniProt P16473); assay: qHTS assay to identify small molecule antagonists of the thyroid stimulating hormone receptor (TSHR) signaling pathway (AID 1259385; calls by dose curve; also: nearly all actives have a fitted effect of over 20% in size)
# Sequence of Thyrotropin receptor (Homo sapiens) (P16473 whole entry, looked up): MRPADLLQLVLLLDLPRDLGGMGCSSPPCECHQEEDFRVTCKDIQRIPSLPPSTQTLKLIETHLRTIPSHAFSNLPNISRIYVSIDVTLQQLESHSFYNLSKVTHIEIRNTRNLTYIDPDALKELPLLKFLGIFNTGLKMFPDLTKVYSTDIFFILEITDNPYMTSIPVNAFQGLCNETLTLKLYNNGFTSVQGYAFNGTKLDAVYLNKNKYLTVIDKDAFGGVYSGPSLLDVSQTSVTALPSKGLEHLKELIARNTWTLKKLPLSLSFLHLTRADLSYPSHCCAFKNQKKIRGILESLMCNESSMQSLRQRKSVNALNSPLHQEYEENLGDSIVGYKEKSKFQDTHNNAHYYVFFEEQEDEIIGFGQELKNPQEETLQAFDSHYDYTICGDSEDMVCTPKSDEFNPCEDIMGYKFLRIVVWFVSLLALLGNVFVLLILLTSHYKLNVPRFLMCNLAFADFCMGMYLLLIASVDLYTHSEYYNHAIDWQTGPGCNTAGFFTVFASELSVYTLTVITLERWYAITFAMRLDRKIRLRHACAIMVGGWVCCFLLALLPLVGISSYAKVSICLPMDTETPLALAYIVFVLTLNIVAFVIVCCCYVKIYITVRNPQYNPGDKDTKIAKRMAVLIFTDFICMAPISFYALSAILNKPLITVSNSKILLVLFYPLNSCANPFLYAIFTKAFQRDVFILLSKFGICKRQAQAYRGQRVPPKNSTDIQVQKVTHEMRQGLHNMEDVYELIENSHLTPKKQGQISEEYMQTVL
# Summary of the method: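 TSHR-HEK293 cells were plated and held 18 h at 37C/5% CO2, then given compound plus Ro20-1724 and stimulated with TSH at 1.5 ng/mL final. After 30 min at room temperature, cAMP was detected with cAMP-d2/anti-cAMP-cryptate (1 h) by fluorescence.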
# [2] = qHTS assay to identify small molecule agonists of the estrogen receptor alpha (ER-alpha) signaling pathway in the presence of an antagonist - cell viability counter screen (AID 1259386);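 also: cells exposed to compounds for 22 h at 37 °C before the viability read; nearly all actives have a fitted effect of over 30% in size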; also: potency is read from the fitted curve at half-maximal effect
# Summary of the method: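 In this counter screen, compound effects on VM7Luc4E2 viability were tested in the presence of the antagonist ICI-182,780 at 10.0nM final. Compounds were dosed at 15 concentrations, exposure lasted 22hr, and the CellTiter-Fluor signal was read.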
# [3] = target: Progesterone receptor (Homo sapiens) (UniProt P06401); assay: qHTS assay to identify small molecule agonists of the progesterone receptor (PR) signaling pathway (AID 1346784; calls by dose curve; also: nearly all actives have a fitted effect of over 30% in size)
# Sequence of Progesterone receptor (Homo sapiens) (P06401 whole entry, looked up): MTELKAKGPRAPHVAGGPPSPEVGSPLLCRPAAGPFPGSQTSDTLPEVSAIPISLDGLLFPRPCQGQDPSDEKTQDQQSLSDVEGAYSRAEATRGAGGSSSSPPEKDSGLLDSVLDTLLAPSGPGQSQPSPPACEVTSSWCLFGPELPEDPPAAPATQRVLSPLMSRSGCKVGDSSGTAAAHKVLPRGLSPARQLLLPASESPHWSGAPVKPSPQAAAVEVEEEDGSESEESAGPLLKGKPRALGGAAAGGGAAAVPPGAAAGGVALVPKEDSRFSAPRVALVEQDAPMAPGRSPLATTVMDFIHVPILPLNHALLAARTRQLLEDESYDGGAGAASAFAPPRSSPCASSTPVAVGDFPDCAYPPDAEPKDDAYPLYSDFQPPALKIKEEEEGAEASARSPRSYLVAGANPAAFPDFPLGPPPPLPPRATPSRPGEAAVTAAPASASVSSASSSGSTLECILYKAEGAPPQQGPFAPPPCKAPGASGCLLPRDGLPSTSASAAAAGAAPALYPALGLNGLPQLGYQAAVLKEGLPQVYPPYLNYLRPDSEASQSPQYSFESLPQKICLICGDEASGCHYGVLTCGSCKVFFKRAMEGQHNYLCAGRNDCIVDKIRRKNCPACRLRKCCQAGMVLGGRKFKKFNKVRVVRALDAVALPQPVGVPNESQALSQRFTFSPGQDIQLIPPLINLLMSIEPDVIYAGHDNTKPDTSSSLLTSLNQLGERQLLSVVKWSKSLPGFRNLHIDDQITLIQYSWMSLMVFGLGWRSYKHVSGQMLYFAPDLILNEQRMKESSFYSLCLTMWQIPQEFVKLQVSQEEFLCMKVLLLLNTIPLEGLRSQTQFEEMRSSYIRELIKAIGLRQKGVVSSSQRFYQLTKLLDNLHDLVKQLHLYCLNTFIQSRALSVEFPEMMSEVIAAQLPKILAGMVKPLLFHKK
# Summary of the method: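 Fluorescence from LiveBLAzer B/G FRET substrate cleavage (2 hr, RT) reported PR activation in PR-UAS-bla HEK 293T cells treated 16 hr at 37C/5% CO2 with compounds; medium contained 2% charcoal-stripped FBS.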
# [4] = target: Progesterone receptor (Homo sapiens) (UniProt P06401); assay: qHTS assay to identify small molecule antagonists of the progesterone receptor (PR) signaling pathway (AID 1346795; active = well fitted inhibition curve with a large enough effect in the signal ratio in the repeat runs, not every such curve was filed as active; the % refers to the signal ratio; also: potency is read from the fitted curve at half-maximal effect)
# Summary of the method: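 Fluorescence intensity measured 2 hr after adding beta-lactamase FRET substrate to PR-UAS-bla HEK293T cells that had been co-treated 16 hr with compound and 1 nM R5020 (final concentration) in 2% charcoal-stripped FBS.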
# [5] = qHTS assay to identify small molecule antagonists of the TGF-beta/Smad signaling pathway - cell viability counter screen (AID 1346824); also: nearly all actives have a fitted effect of over 50% in size
# Summary of the method: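 SBE-bla HEK 293T cells were plated overnight at 37 C, then given compounds in DMSO plus TGF-beta1 (added as 0.25 ng/mL solution) for 5 hr. After the bla read, CellTiter-Glo was added to the same wells and luminescence read after 30 min at room temperature.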
# [6] = qHTS assay to identify small molecule agonists of the TGF-beta/Smad signaling pathway - cell viability counter screen (AID 1346829); also: top concentration of the series differs between compounds; nearly all actives have a fitted effect of over 45% in size
# Summary of the method: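 Tox21 qHTS format: SBE-bla HEK 293T cells treated with DMSO-dissolved compounds for 5 hr; CellTiter-Glo luminescence after 30 min at room temperature.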
# [7] = qHTS assay to identify small molecule agonists of the TGF-beta/Smad signaling pathway (AID 1346859; active = well fitted activation curve with a large enough effect in the signal ratio in the repeat runs, not every such curve was filed as active; the % refers to the signal ratio; also: series mostly up to about 77 µM)
# Summary of the method: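 After overnight seeding, SBE-bla HEK 293T cells are dosed with compounds in DMSO and kept 5 hr at 37 C, 5% CO2. LiveBLAzer-type FRET substrate is then applied for 2 hr at room temperature.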
# [8] = Caspase-3/7 induction in HepG2 cells by small molecules, qHTS assay (AID 1346978); also: nearly all actives have a fitted effect of over 15% in size
# Summary of the method: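 Wild-type HepG2 cells (2,000/well) were settled 5 h at 37 C, 5% CO2, then exposed to compounds in DMSO for 17 h. Caspase-3/7 activity was read by luminescence 30 min after adding Caspase-Glo 3/7 reagent at room temperature.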
# [9] = Caspase-3/7 induction in CHO-K1 cells by small molecules, qHTS cell viability counter screen (AID 1346979); also: nearly all actives have a fitted effect of over 35% in size; also: potency is read from the fitted curve at half-maximal effect
# Summary of the method: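 Viability readout by fluorescence (CellTiter-Fluor) on wild-type CHO-K1 cells exposed for 16hr at 37C and 5% CO2 to compounds delivered in DMSO; reagent incubated 1hr before reading.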
# [10] = Caspase-3/7 induction in CHO-K1 cells by small molecules, qHTS assay (AID 1346980); also: nearly all actives have a fitted effect of over 15% in size
# Summary of the method: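 Wild-type cells were seeded at 1,500 per well and settled 5 hr at 37 C, 5% CO2, then exposed to DMSO-dissolved compounds for 17 hr. Caspase-Glo 3/7 reagent was added, and luminescence was read after 30min at room temperature.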
# [11] = Caspase-3/7 induction in HepG2 cells by small molecules, qHTS cell viability counter screen (AID 1346981); also: nearly all actives have a fitted effect of over 30% in size; also: potency is read from the fitted curve at half-maximal effect
# Summary of the method: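 In this quantitative HTS counter screen, compounds delivered in DMSO were left on unmodified HepG2 cells for 16 hr at 37 C. Viability was then determined fluorometrically with CellTiter-Fluor, in parallel with caspase-3/7 induction in the same wells.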
# [12] = target: Nuclear receptor subfamily 1 group I member 2 (Homo sapiens) (UniProt O75469); assay: Human pregnane X receptor (PXR) small molecule agonists, qHTS assay (AID 1346982); also: nearly all actives have a fitted effect of over 35% in size; also: potency is read from the fitted curve at half-maximal effect
# Sequence of Nuclear receptor subfamily 1 group I member 2 (Homo sapiens) (O75469 whole entry, looked up): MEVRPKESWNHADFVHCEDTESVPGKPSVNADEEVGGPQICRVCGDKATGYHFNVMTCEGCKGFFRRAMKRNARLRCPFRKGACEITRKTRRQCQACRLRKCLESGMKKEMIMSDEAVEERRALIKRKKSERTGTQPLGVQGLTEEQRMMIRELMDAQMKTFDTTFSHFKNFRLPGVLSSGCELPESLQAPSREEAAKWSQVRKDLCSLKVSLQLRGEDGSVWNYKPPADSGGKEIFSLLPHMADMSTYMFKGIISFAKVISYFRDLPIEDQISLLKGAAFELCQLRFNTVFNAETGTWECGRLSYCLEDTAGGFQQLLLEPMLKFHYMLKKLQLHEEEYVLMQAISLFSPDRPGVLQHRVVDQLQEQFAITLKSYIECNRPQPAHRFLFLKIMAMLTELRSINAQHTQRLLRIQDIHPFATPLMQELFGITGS
# Summary of the method: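 Reporter HepG2 cells expressing PXR-Luc are cultured in charcoal-stripped FBS (5%), treated with compounds for 24 hr at 37 C, and assayed by ONE-Glo luminescence after 30 min at room temperature.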
# [13] = target: Cytochrome P450 2D6 (Homo sapiens) (UniProt P10635); assay: Cytochrome P450 Family 2 Subfamily D Member 6 (CYP2D6) small molecule antagonists: luciferase reporter qHTS assay (AID 1671196); also: nearly all actives have a fitted effect of over 50% in size; also: potency is read from the fitted curve at half-maximal effect
# Sequence of Cytochrome P450 2D6 (Homo sapiens) (P10635 whole entry, looked up): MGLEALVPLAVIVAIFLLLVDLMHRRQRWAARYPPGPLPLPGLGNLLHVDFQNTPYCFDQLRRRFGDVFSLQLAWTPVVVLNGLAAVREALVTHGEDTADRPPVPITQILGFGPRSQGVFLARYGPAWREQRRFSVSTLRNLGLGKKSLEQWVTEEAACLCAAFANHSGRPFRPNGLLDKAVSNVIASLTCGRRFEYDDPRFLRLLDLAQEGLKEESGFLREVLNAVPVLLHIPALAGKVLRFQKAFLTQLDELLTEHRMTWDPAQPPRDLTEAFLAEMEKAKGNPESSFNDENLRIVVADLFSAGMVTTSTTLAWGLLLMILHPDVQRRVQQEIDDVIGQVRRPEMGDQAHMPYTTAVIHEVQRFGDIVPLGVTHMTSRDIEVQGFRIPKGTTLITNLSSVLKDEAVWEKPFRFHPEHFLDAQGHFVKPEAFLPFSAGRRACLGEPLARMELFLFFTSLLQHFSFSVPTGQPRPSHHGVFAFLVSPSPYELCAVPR
# Summary of the method: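 Test chemicals meet CYP2D6 plus proluciferin substrate (10 min, RT); NADPH regenerating solution then drives turnover for 1 h. Detection reagent halts the reaction; luminescence measured after 20 min.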
# [14] = qHTS assay to identify small molecule agonists of the progesterone receptor (PR) signaling pathway - cell viability counter screen (AID 1346799; calls by dose curve; also: nearly all actives have a fitted effect of over 45% in size)
# Summary of the method: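 In parallel with the beta-lactamase readout, cytotoxicity toward PR-UAS-bla HEK293T cells was measured by CellTiter-Glo luminescence following 16 hr compound incubation in 2% charcoal-stripped FBS medium.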
# [15] = target: Thyrotropin-releasing hormone receptor (Homo sapiens) (UniProt P34981); assay: qHTS assay to identify small molecule antagonists of the thyrotropin-releasing hormone receptor (TRHR) signaling pathway (AID 1346877; active = well fitted inhibition curve with a large enough effect in the repeat runs, not every such curve was filed as active; also: series mostly up to about 51 µM)
# Sequence of Thyrotropin-releasing hormone receptor (Homo sapiens) (P34981 whole entry, looked up): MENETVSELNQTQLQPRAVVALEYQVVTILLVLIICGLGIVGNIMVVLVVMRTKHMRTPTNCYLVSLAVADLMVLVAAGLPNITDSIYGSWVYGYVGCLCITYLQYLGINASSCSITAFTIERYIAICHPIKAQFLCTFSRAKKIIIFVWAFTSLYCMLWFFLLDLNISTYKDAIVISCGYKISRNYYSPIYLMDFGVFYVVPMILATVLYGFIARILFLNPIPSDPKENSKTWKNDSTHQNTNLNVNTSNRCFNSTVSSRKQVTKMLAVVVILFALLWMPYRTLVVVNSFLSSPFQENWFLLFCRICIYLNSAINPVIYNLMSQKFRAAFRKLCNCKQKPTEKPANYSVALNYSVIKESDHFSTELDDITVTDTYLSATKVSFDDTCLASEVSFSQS
# Summary of the method: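 Kinetic fluorescence (3 min, 1 s resolution) following stimulation with TRH at 1 nM final; HEK293 cells bearing human TRHR; 5 min compound preincubation at RT; concentration-response over 15 points, triplicates.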
# [16] = target: Thyrotropin-releasing hormone receptor (Homo sapiens) (UniProt P34981); assay: qHTS assay to identify small molecule agonists of the thyrotropin-releasing hormone receptor (TRHR) signaling pathway (AID 1346891; calls by dose curve;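 also: HEK293 cells expressing TRHR with calcium dye readout; series mostly up to about 58 µM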)
# Summary of the method: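 Compounds were tested as agonists at 15 concentrations, in triplicate, on TRHR-Hek293 cells; calcium-sensitive dye fluorescence was recorded for 3 min following addition.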
# [17] = Human pregnane X receptor (PXR) small molecule agonists, qHTS cell viability counter screen (AID 1346977); also: nearly all actives have a fitted effect of over 50% in size
# Summary of the method: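 Viability counter screen: CellTiter-Fluor signal in PXR-Luc HepG2 cells, 24hr compound exposure, 37C, 5% CO2.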
# [18] = qHTS assay to identify small molecule antagonists of the progesterone receptor (PR) signaling pathway - cell viability counter screen (AID 1346798); also: series mostly up to about 92 µM; nearly all actives have a fitted effect of over 50% in size
# Summary of the method: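 CellTiter-Glo luminescence; PR-UAS-bla HEK293T, 3,000 cells/well; compound + R5020, 16 hr, 37C/5% CO2; 30 min RT before read.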
# [19] = target: Nuclear receptor subfamily 1 group I member 2 (Rattus norvegicus) (UniProt Q9R1A7); assay: Rat pregnane X receptor (rPXR) activation by small molecules, qHTS assay (AID 1346983); details: rPXR luciferase reporter cells, One-Glo luminescence, 24 h; max activation: active compounds read high; also: nearly all actives have a fitted effect of over 20% in size
# Sequence of Nuclear receptor subfamily 1 group I member 2 (Rattus norvegicus) (Q9R1A7 whole entry, looked up): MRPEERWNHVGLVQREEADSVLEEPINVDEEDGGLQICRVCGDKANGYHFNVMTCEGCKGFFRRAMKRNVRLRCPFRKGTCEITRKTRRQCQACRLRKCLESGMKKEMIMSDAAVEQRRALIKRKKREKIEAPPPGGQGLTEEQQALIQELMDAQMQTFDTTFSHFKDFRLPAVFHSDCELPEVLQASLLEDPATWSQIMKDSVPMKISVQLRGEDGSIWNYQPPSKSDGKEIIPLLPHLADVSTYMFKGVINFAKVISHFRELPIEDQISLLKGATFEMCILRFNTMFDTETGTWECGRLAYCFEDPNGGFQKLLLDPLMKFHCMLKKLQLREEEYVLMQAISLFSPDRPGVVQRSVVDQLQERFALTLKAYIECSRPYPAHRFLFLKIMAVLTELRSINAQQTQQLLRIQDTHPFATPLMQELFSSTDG
# Summary of the method: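 Cell-based rPXR luciferase reporter assay, 2,000 cells per well, rested 5hr at 37 C before compound addition in DMSO, then 24 hr at 37 C. One-Glo reagent was added and luminescence read after 30 min at room temperature.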
# [20] = target: Nuclear receptor subfamily 1 group I member 2 (Homo sapiens) (UniProt O75469); assay: Human pregnane X receptor (PXR) activation by small molecules, qHTS assay (AID 1346985); also: nearly all actives have a fitted effect of over 40% in size; also: potency is read from the fitted curve at half-maximal effect
# Summary of the method: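 DPX-2 cells (HepG2 co-transfected with a PXR response element and a CYP3A4-promoter luciferase construct) were seeded at 2,000 per well, rested 5 hr at 37C, then exposed to DMSO-dissolved compounds for 24 hr. Activation was read as luciferase luminescence.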
SMILES,Potency [1],Potency [2],Potency [3],Potency [4],outcome [5],outcome [6],outcome [7],Potency [8],Potency [9],Potency [10],Potency [11],Potency [12],Potency [13],Potency [14],outcome [15],outcome [16],Potency [17],Potency [18],max activation [19],Potency [20]
CCCN(C1CCN(C(=O)C2CCNCC2)CC1)[C@@H]1CCc2ccc(OC)cc2C1,inactive,inactive,inactive,inactive,inactive,inactive,inactive,inactive,inactive,inactive,inactive,inactive,10 µM (active),–,–,–,–,–,–,–
C=C(C)C(=O)OCCCCCCCCCCOC(=O)C(=C)C,inactive,inactive,inactive,inactive,inactive,inactive,inactive,inactive,inactive,inactive,inactive,inactive,–,inactive,inactive,inactive,inactive,–,–,–
O=C(OCCN1CCOCC1)c1cccnc1Nc1cccc(C(F)(F)F)c1,inactive,inactive,inactive,–,–,inactive,inactive,inactive,inactive,inactive,inactive,26.6 µM (active),inactive,inactive,inactive,inactive,inactive,inactive,–,–
CCOC(=O)CC(O)(CC(=O)OCC)C(=O)OCC,inactive,inactive,inactive,–,inactive,inactive,inactive,inactive,inactive,inactive,inactive,inactive,inactive,inactive,–,–,–,inactive,–,–
COc1cc(CNC(=O)CCCC/C=C/C(C)C)ccc1O,inactive,inactive,inactive,53 µM (active),inactive,inactive,inactive,inactive,inactive,inactive,inactive,33.5 µM (active),38.9 µM (active),–,inactive,inactive,inactive,–,–,–
CCc1ccc2c(c1)C(=O)c1ccccc1C2=O,inactive,inactive,inactive,–,inactive,inactive,inactive,inactive,–,inactive,–,21.7 µM (active),–,inactive,inactive,inactive,inactive,inactive,–,–
C[Si](C)(C)O[Si](C)(C)O[Si](C)(C)C,inactive,inactive,inactive,inactive,inactive,inactive,inactive,inactive,inactive,inactive,–,–,inactive,inactive,inactive,inactive,–,–,–,–
COc1ccc(CN(CCN(C)C)c2ncccn2)cc1,inactive,inactive,inactive,inactive,inactive,inactive,inactive,inactive,inactive,inactive,inactive,inactive,0.692 µM (active),inactive,inactive,inactive,inactive,–,-0.0529%,inactive
O=C(Nc1ccccc1)c1cc([N+](=O)[O-])ccc1Cl,inactive,inactive,inactive,–,inactive,inactive,–,inactive,–,inactive,inactive,61.1 µM (active),–,inactive,inactive,inactive,inactive,inactive,–,–
C=C[Si](OCC)(OCC)OCC,inactive,inactive,inactive,inactive,inactive,inactive,inactive,inactive,inactive,inactive,inactive,–,–,inactive,inactive,inactive,inactive,–,–,–
O=C(Cl)c1ccc(F)c(Cl)c1,inactive,inactive,inactive,inactive,–,inactive,inactive,inactive,–,inactive,–,inactive,–,–,inactive,inactive,inactive,–,–,–
O=C(O)c1ccccc1-n1cc(C(=O)O)c(=O)c2cc(Nc3c(F)cc(F)cc3Cl)c(Cl)cc21,inactive,inactive,inactive,inactive,inactive,inactive,inactive,inactive,inactive,inactive,–,inactive,–,–,–,–,inactive,–,–,–
CCCCCCC/C=C/C=O,inactive,inactive,inactive,inactive,–,inactive,inactive,inactive,inactive,inactive,inactive,–,39.9 µM (active),–,inactive,inactive,inactive,inactive,–,–
Clc1ccccc1-c1nc(-c2ccncc2)no1,inactive,inactive,inactive,26.6 µM (active),inactive,inactive,inactive,inactive,inactive,inactive,inactive,5.31 µM (active),13.8 µM (active),–,inactive,inactive,inactive,–,–,–
CCC(C)C1N=C(C)C(C)S1 (stereo unspecified),inactive,inactive,inactive,–,inactive,inactive,inactive,inactive,inactive,inactive,inactive,34.4 µM (active),–,inactive,inactive,inactive,inactive,inactive,–,–
CC(C)CCCCCOC(=O)CS,inactive,inactive,inactive,–,–,inactive,inactive,inactive,inactive,inactive,inactive,–,25.2 µM (active),inactive,inactive,inactive,inactive,inactive,–,–
C[C@H]1C[C@H]2[C@@H]3CCC4=CC(=O)C=C[C@]4(C)[C@@]3(F)[C@@H](O)C[C@]2(C)[C@@]1(O)C(=O)COP(=O)(O)O,inactive,inactive,inactive,–,inactive,inactive,inactive,inactive,inactive,inactive,inactive,–,–,inactive,inactive,inactive,inactive,inactive,–,–
CC(O)CN (stereo unspecified),inactive,inactive,inactive,inactive,inactive,inactive,inactive,inactive,inactive,inactive,inactive,–,inactive,inactive,inactive,inactive,inactive,–,–,–
CC(C)(Cc1c[nH]c2ccccc12)NCC(O)COc1ccccc1C#N (stereo unspecified),inactive,inactive,inactive,inactive,inactive,inactive,inactive,inactive,inactive,inactive,–,–,–,–,inactive,inactive,–,–,11.7%,28.2 µM (active)
CCOc1cc(OCC)c(C(C)=O)cc1OCC,inactive,21.3 µM (active),inactive,–,inactive,inactive,inactive,inactive,26.8 µM (active),inactive,42.5 µM (active),26.8 µM (active),–,inactive,inactive,inactive,–,inactive,–,–
CCCCOc1ccc(N)cc1,inactive,inactive,inactive,inactive,–,inactive,inactive,inactive,inactive,inactive,inactive,54.5 µM (active),39.9 µM (active),inactive,inactive,inactive,inactive,–,–,–
CC1(C)CC(O)CC(C)(C)N1[O],inactive,inactive,inactive,inactive,inactive,inactive,inactive,inactive,inactive,inactive,inactive,–,inactive,inactive,inactive,inactive,inactive,–,–,–
Sc1nc(S)nc(S)n1,inactive,inactive,inactive,inactive,inactive,inactive,inactive,inactive,inactive,inactive,inactive,inactive,inactive,inactive,inactive,inactive,inactive,–,–,–
Cc1cc(N)n(-c2ccccc2)n1,inactive,inactive,inactive,inactive,inactive,inactive,inactive,inactive,inactive,inactive,inactive,–,–,inactive,inactive,inactive,inactive,–,–,–
O=C(OC1C[C@H]2CC[C@@H](C1)[N+]21CCCC1)C(O)(c1ccccc1)c1ccccc1 (stereo partly specified),inactive,–,inactive,inactive,inactive,inactive,inactive,inactive,inactive,inactive,inactive,inactive,4.9 µM (active),inactive,inactive,inactive,inactive,inactive,-1.51%,inactive
NC(=O)c1ccccc1C(N)=O,inactive,inactive,–,inactive,inactive,inactive,inactive,inactive,inactive,inactive,inactive,inactive,40.1 µM (active),–,inactive,inactive,inactive,inactive,–,–
CC(C)=CCC/C(C)=C/C=N/O,inactive,inactive,inactive,–,inactive,inactive,inactive,inactive,inactive,inactive,inactive,34.4 µM (active),35.6 µM (active),–,inactive,inactive,inactive,–,–,–
